Data from PubChem BioAssay (EPA / NIEHS).
Active and inactive are the calls of the source. The calls were made as follows: active = hit-call score of the fitted dose curve at least 0.9, where 1 is the maximum; inconclusive = response in the unintended direction; inactive = score below 0.9.

Test: IUF_NPC2-5_cytotoxicity_120hr: Cytotoxicity Assessment at 120 hours in the Leibniz Research Institute for Environmental Medicine (IUF) Neural Progenitor Cell Migration and Differentiation Assay (NPC2-5) (AID 2284307);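 as to AC50: LDH released into supernatant as membrane damage marker via resorufin fluorescence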
Experimental: IUF_NPC2-5 is a cell-based, multiplexed assay that uses hNPC, a human primary neural progenitor cells, with measurements taken at 72 or 120 hours after chemical dosing in a 96-well plate. Human neural progenitor cells (hNPC) are generated from human fetal brain cortex at gestational week (GW) 16-19. In the neural progenitor cell migration and differentiation assay (NPC2-5), hNPCs grown as spheres are plated on an extracellular matrix and migrate and differentiate out of the sphere core. The processes radial glia migration, neuronal and oligodendrocyte migration as well as neuronal differentiation, neuronal morphology and oligodendrocyte differentiation are studied using automated phase contrast imaging and automated fluorescence imaging in combination with high content image analysis. In parallel, the cell viability is assessed using an alamar blue viability assay and the cytotoxicity using a lactate dehydrogenase dependent membrane integrity assay.IUF_NPC2-5_cytotoxicity_120hr is one of 12 assay components measured from the IUF_NPC2-5 assay. It is designed to measure cytotoxicity at 120hr due to loss of membrane integrity. LDH measurements are performed from medium supernatants of each well and are based on the reduction of resazurin to resorufin measured as fluorescence signal (relative fluorescence unit) in a multiplate reader. Data from the IUF_NPC2-5_cytotoxicity_120hr component was analyzed at the endpoint IUF_NPC2-5_cytotoxicity_120hr in the positive analysis fitting direction relative to the dynamic range and baseline of activity. Using a type of viability reporter, gain-of-signal activity can be used to understand cytotoxicity effects.
Culture protocol: After the cell expansion period the cells are cultured for up to four weeks in which they are passaged every week as described in 3.6. Between one to three days after passaging spheres at a size of 0.3 mm are picked for the test method. For the assessment of neural progenitor cell migration and differentiation, the spheres are plated on poly-D-lysine/laminin coated 96-well flat bottom plates in differentiation medium (N2) to initiate migration and differentiation. Thereby one 0.3 mm big sphere is plated in the middle of a well. The differentiation medium consists of DMEM and Ham's F12 at a ratio of 3 to 1 supplemented with 1% N2 and 1% penicillin and streptomycin. Within 5 days NPCs radially migrate out of the sphere core and differentiate into radial glia cells (nestin positive), neurons (TUBB3 positive), oligodendrocytes (O4 positive) and astrocytes (GFAP positive). Cultivation during the test method is performed at 37C and 5% CO2 at a ph of 7.2-7.6.Exposure: 0.3 mm big hNPC are plated in the already prepared test conditions. Exposure starts at day 0 of differentiation and is continued over five days of differentiation until the experiment is terminated. Cells are fed with fresh medium at day 3 of differentiation. Therefore, half of the test condition solution (e.g. solvent control or compound dilution) is replaced by freshly prepared test condition solution.Test Method: Migration distance and cytotoxicity is determined after 72 hours based on brightfield images of each well. The assay is terminated by the assessment of cell viability and cytotoxicity as well as cell fixation after 120 h. Immunocytochemistry is performed for Hoechst positive nuclei, TUBB3 positive neurons and O4 positive oligodendrocytes. On the ICC images, migration after 120 hours, neuronal and oligodendrocyte number, neuronal morphology and neuron/oligodendrocyte specific migration is assessed. immunocytochemical staining (ICC) generates an image for each sphere. The plates are scanned using an automated high content imaging device and all nuclei and their positions are determined automatically based on their intensity and size. Images are imported to the Omnisphero software to run the image analysis that measures the following endpoints. […]

Structure (SMILES) | outcome | AC50
CNC(=O)Oc1cccc2ccccc12 | inactive | 
Cc1c(COC(=O)[C@@H]2[C@H](/C=C(\Cl)C(F)(F)F)C2(C)C)cccc1-c1ccccc1 | inactive | 
CCSC(=O)N1CCCCCC1 | inactive | 
CCNC(=O)NC(=O)C(C#N)=NOC | inactive | 
CO/N=C(/C1=NOCCO1)c1ccccc1Oc1ncnc(Oc2ccccc2Cl)c1F | inactive | 
N#CN=C1SCCN1Cc1ccc(Cl)nc1 | inactive | 
COP(=S)(OC)SCn1nnc2ccccc2c1=O | inactive | 
CS(=O)(=O)c1cc(C(F)(F)F)ccc1C(=O)c1cnoc1C1CC1 | inactive | 
C=C(C)CN(CC)c1c([N+](=O)[O-])cc(C(F)(F)F)cc1[N+](=O)[O-] | inactive | 
CC(C)(C)C(=O)C(Oc1ccc(Cl)cc1)n1cncn1 (stereo unspecified) | inactive | 
CC1(C)C(C=C(Cl)Cl)C1C(=O)OC(C#N)c1cccc(Oc2ccccc2)c1 (stereo unspecified) | inactive | 
O=C(Nc1ccccc1-c1ccc(Cl)cc1)c1cccnc1Cl | inactive | 
CN/C(=N\[N+](=O)[O-])NCc1cnc(Cl)s1 | inactive | 
CCOP(=O)(OCC)Oc1nc(Cl)c(Cl)cc1Cl |  | 169 nM (active)
CS(=O)(=O)c1ccc(C(=O)C2C(=O)CCCC2=O)c([N+](=O)[O-])c1 | inactive | 
COC(=O)N(C(=O)N1CO[C@@]2(C(=O)OC)Cc3cc(Cl)ccc3C2=N1)c1ccc(OC(F)(F)F)cc1 | inactive | 
